Most compounds without a hit are left out; they make up all but 4.8% or so of the library.
DAX1 inh-1: DAX1 (NR0B1) inhibitors on StAR promoter, primary screen, cell-based, luminescence, SF-1 (NR5A1), full-length DAX-1; HEK293T StAR-luciferase reporter, SF-1/DAX-1 repression relief; inhibition, % at 6.8 µM; hit rate 1.1% among 370,000; AID 652010, 2013;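 active = inhibition above the mean over all tested compounds plus 3 SD, cut at about 3.6% in these data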;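 also: 0% = DAX-1 cells with DMSO and 100% = cells lacking DAX-1 with DMSO; higher inhibition means more luminescence from relief of DAX-1 repression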
hcDAF-12 act: H. contortus DAF-12 nuclear receptor activators, primary screen, cell-based, luminescence, HEK293, lit1-tk-luc reporter; HEK293 hcDAF-12 lit1-tk-luc reporter; 0% DMSO, 100% Δ7-dafachronic acid; activation, % at 6.8 µM; hit rate 1.4% among 370,000;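 active = activation above the mean of all tested compounds plus 3 SD, cut at about 5.5% in these data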;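 also: 100% = response to 3 µM Δ7-dafachronic acid high control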
DAX1 inh-2: DAX1 (NR0B1) inhibitors, primary screen, cell-based, HEK293, Gal4-DAX1, luciferase luminescence; inhibition, % at 6.75 µM; hit rate 0.99% among 340,000; HEK293 Gal4-DAX1 luciferase reporter; Nuclear receptor subfamily 0 group B member 1 (Homo sapiens), P51843;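 active = inhibition above the mean over all tested compounds plus 3 SD, cut at about 4.2% in these data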;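 also: 0% = DAX1-transfected cells with DMSO and 100% = empty-vector control cells with DMSO; inhibition shows as a rise in luminescence from relieved DAX1 repression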
Target sequence (P51843 207-470 limits assumed): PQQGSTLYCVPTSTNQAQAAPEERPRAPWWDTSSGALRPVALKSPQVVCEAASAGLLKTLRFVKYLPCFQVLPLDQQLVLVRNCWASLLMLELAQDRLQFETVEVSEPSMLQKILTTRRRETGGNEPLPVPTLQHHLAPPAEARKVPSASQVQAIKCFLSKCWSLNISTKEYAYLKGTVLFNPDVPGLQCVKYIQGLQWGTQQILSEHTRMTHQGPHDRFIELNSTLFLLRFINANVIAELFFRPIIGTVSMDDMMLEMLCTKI
ssDAF12 agonist: S. stercoralis DAF-12 nuclear receptor activators, primary screen, cell-based, luminescence, HEK293, GRIP1 co-expression, lit1-tk-luc; HEK293 ssDAF-12/GRIP1 lit1-tk-luc reporter; % of 3 µM dafachronic acid response; hit rate 1% among 370,000; activation, % at 6.8 µM; AID 652126, 2013; Nuclear hormone receptor DAF-12 (Strongyloides stercoralis);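 active = activation above the mean over all tested compounds plus 3 SD, cut at about 0.9% in these data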;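 also: 0% = DMSO-only wells and 100% = 3 µM delta7-dafachronic acid wells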
SMARCA2 act: SMARCA2 (BRM) function activators, primary screen, cell-based, luminescence, high throughput; hit rate 1% among 370,000; AID 652017, 2013; MG213 cells, MMTV-luciferase reporter, dexamethasone, overnight; activation, % at 9.1 µM; in the data active = activation above about 7.8%;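 also: 0% = vehicle wells and 100% = reference activator wells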
hgDAF12 agonist: H. glycines DAF-12 receptor agonists, primary screen, cell-based, luminescence, HEK293, GAL4 fusion, UAS-luciferase | Nuclear hormone receptor DAF-12 (Heterodera glycines), GAL4 fusion | HEK293 GAL4-hgDAF12 UAS-luciferase reporter, agonist luminescence; normalized to butyrate control | activation, % at 6.8 µM | hit rate 1.8% among 370,000;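 active = activation above a cutoff set at the mean of all screened compounds plus 3 SD, cut at about 10% in these data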;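 also: 0% = DMSO wells and 100% = sodium butyrate wells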
SMARCA2 conf: SMARCA2 (BRM) function activators, confirmation, cell-based, luminescence, triplicate; shares compounds with SMARCA2 act; activation, % at 9.1 µM; MG213 cells, MMTV-luciferase with dexamethasone, overnight; MG213 cells expressing E1A, Rb sequestered; DMSO wells 0%, reference activator 100%; hit rate 30% among 3,500;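 active = activation above its plate's cutoff, the mean activation of tested wells plus 3 SD, cut at about 7.9% in these data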
VP16 Luc act: GAL4-VP16 luciferase reporter activation, counter-screen for SMARCA2 (BRM) activator project, cell-based, pG5luc, luminescence, high throughput; shares compounds with SMARCA2 act; HEK293 GAL4-VP16 pG5luc reporter; scaled: DMSO wells 0%, SAHA wells 100%; activation, % at 9.1 µM; hit rate 41% among 3,500;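 active = activation above the solvent-only control well mean plus 3 SD, averaged across control plates, cut at about 5.2% in these data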
The depositor's hits bear a star; / = no result shown.

SMILES	DAX1 inh-1	hcDAF-12 act	DAX1 inh-2	ssDAF12 agonist	SMARCA2 act	hgDAF12 agonist	SMARCA2 conf	VP16 Luc act
CC(C)OC(=O)c1ccc(NC(=O)c2ccccc2)cc1	1.8	-0.8	0.0	-0.7	0.3	5.1	/	/
Cc1cccc(C)c1NC(=O)c1c[nH]c2ccccc12	0.8	6.2*	0.7	-0.6	13.4*	6.6	8.7*	9.4*
CC(=O)Nc1ccc(Sc2ncccc2C(=O)Nc2ccc(OC(F)(F)F)cc2)cn1	1.5	-1.0	0.8	-0.3	-4.2	-2.1	/	/
O=Nc1c2nc3ccccc3n(O)c-2c2ccccc12	1.0	1.2	0.7	-0.8	8.0*	5.1	28.5*	5.5*
Cc1ccc(C)c(C(=O)Cn2ncc(Cl)c(Cl)c2=O)c1	-0.6	-1.4	-1.1	-1.2	30.0*	-2.1	-13.9	1.1
COc1cc2sc3cc(NCc4ccc(C)o4)ccc3c(=O)c2cc1OC	1.1	1.6	0.5	-1.2	8.7*	6.9	8.9*	9.3*
COc1cccc(CNS(=O)(=O)c2c(C)[nH]c(C)c2C(=O)N2CCCCC2)c1	0.0	-0.7	0.1	-0.8	13.4*	-0.6	-2.4	0.2
CC(=O)Nc1cccc(-c2cc(NC=O)c3ncc(-c4cccc(C(C)=O)c4)n3c2)c1	-3.1	-1.4	/	-2.1	11.0*	1.3	3.3	6.5*
Cc1ccccc1OCC(=O)OC(C)C(=O)NC1CCCC1 (stereo unspecified)	0.5	-1.1	0.1	-1.2	-2.4	0.1	/	/
COc1ccc(C(=O)N2CCN(C(C)=O)CC2)cc1S(=O)(=O)NCc1ccc(Cl)cc1	-0.6	0.5	2.4	-0.9	-0.7	-1.8	/	/
CCN(CC)CCNC(=O)c1cn(CC)c2cc(N3CCN(C(=O)c4ccco4)CC3)c(F)cc2c1=O	0.9	0.9	-0.6	-1.1	-1.3	3.4	/	/
O=C(Cn1nnc2ccccc21)NC1CCCCC1	0.3	0.6	2.0	-1.1	-0.1	1.2	/	/
Cc1ccc(NC(=O)C2(C)CCN2C2Cc3ccccc3C2)cc1 (stereo unspecified)	-0.1	-1.1	/	-1.2	-3.1	-2.0	/	/
Fc1cccc(Cl)c1CSc1nnc2ccccn12	1.1	1.6	2.8	-0.8	8.6*	4.5	7.5	3.1
CCCOc1ccccc1C1CC(=O)Nc2cc3c(cc21)OCCO3 (stereo unspecified)	/	/	-2.4	/	/	/	/	/
COc1ccc(NC(=S)NCC2CCCO2)c(OC)c1 (stereo unspecified)	-0.2	-1.4	0.7	-0.7	-0.2	-0.3	/	/
Cn1c(=NC(=O)c2cccc([N+](=O)[O-])c2)sc2ccccc21	3.4	5.5	1.4	0.5	8.7*	6.9	6.3	13.6*
Cn1c(/C=C/c2ccc(Cl)cc2)nc2ccccc2c1=O	0.1	2.1	-0.4	-0.5	8.7*	6.7	4.3	6.1*
CC(=O)c1cc2c(cc1NS(=O)(=O)c1ccccc1)OCO2	-0.9	-1.0	0.7	-2.0	4.1	2.0	/	/
O=[N+]([O-])c1ccc(F)cc1F	0.6	-0.8	0.9	-1.2	-5.0	1.6	/	/
CC1CCN(C(=S)NC(=O)c2cccc([N+](=O)[O-])c2)CC1	-0.2	-0.8	-0.3	-0.8	8.6*	0.9	-1.4	0.4
Cc1nc2c(ccc3nc(NC(=O)Cc4ccccc4)sc32)s1	1.3	-0.5	-0.8	-1.9	10.5*	7.1	6.9	4.0
C1=C2C[N+]3(CCCC3)CC2Cc2ccc3ccccc3c21 (stereo unspecified)	-0.3	-0.1	-1.1	-0.8	0.2	-0.5	/	/
Cc1ccccc1NC(=O)C(C)Sc1nnc(CN2CCCC2)n1Cc1ccccc1 (stereo unspecified)	0.3	-0.9	0.4	-1.0	-2.8	-0.4	/	/
COc1ccc(/C=N/Nc2cc(C)nc3ccc(Br)cc23)cc1	0.1	0.7	1.3	-1.2	9.4*	3.7	3.7	1.3
SMILES	DAX1 inh-1	hcDAF-12 act	DAX1 inh-2	ssDAF12 agonist	SMARCA2 act	hgDAF12 agonist	SMARCA2 conf	VP16 Luc act
CCC1CCCCN1C(=O)CSc1nnc(-c2cccs2)o1 (stereo unspecified)	2.1	3.2	1.1	1.0*	8.0*	9.5	12.2*	8.4*
O=C(COc1ccc(Cl)cc1)NCC(=O)N1CCC2(CC1)NCCc1[nH]cnc12	-0.2	-1.2	1.0	-0.6	9.7*	-2.8	2.5	1.5
COc1ccc2cc(C(=O)NC3CCCCC3)c(=O)oc2c1	0.2	-1.3	0.1	0.3	-0.5	-0.2	/	/
Cc1nc(SCc2cccc(C(=O)O)c2)nc2c1CCCC2	-0.6	-5.2	-1.1	-2.4	-7.9	-9.1	/	/
O=C(CSc1nnnn1C1CCCC1)c1ccc2c(c1)OCCO2	2.2	2.5	2.6	-0.6	8.3*	9.0	4.3	5.4*
CCOC(=O)C(C(=O)OCC)C(Nc1cccc(Br)c1)c1ccccc1 (stereo unspecified)	-0.5	-0.7	-2.6	-2.1	-0.8	-1.5	/	/
Cc1nn(-c2ccccc2)c2sc(C(=O)O)cc12	0.1	-1.2	0.3	-1.1	-2.9	3.5	/	/
CCc1noc2cc(-c3ccccc3)n(C)c(=O)c12	3.1	3.2	/	-0.4	9.7*	13.2*	14.3*	6.8*
O=C(N/N=C/c1cccnc1)c1cc(-c2ccccc2Cl)nc2ccccc12	-3.1	-0.3	-0.1	-0.7	-2.6	0.4	/	/
CSc1ccccc1NC(=O)c1ccccc1N(C)S(C)(=O)=O	0.1	-1.1	0.7	-1.1	-2.0	-1.7	/	/
COc1ccc(C(=O)NCC2CCCN2S(=O)(=O)c2cccs2)cc1 (stereo unspecified)	1.2	-1.1	0.3	-1.0	-0.1	1.0	/	/
CCN1CCN(c2ccc(NC(=O)c3cccc(F)c3)cc2Cl)CC1	3.5	1.1	0.4	-0.5	14.0*	12.7*	9.1*	5.8*
Cc1onc(-c2ccccc2)c1C(=O)NNC(=O)c1ccccc1O	-2.2	1.2	1.7	-0.7	-0.8	3.9	/	/

Compound activity from PubChem.
